# Results filed as inconclusive are left out. Active and inactive are the calls of the source. Calls follow the shape of the dose curve; as a rule, active = well fitted curve in the direction sought with a large enough effect; inconclusive = small, poorly fitted or top-dose-only effect, or another doubt; inactive = no such curve, though single readings can be large or run the other way.
# Assay: Secondary Assay for Activators of Human Pyruvate Kinase M2 isoform - Cell Titer Glo Cytotoxicity for Probe SAR
# Conditions: HeLa viability, CellTiter-Glo ATP luminescence, 24 h; series mostly up to 58.2 µM
# Method: NIH Chemical Genomics Center [NCGC]
# Matthew G. Vander Heiden, M.D., Ph.D. [Harvard Medical School, 77 Avenue Louis Pasteur, Boston, MA 02115]
# We have identified a series of activators of the M2 isoform of human pyruvate kinase. The assay described here examines the cytotoxicity of these compounds by measuring the total ATP content of Hela cells after 24 hrs of exposure to compound.
# 500 Hela cells/ 4ul in media (DMEM with high glucose, 10% FBS, 1x Pen Strep, 1x NEAA) were dispensed into a white solid 1536-microwell plate with a Thermo Multidrop. The plates were incubated at 37 degrees Celsius for 24 hours. The cells were then treated with compounds using the Kalypsys pin tool, delivering 23 nl of test compounds and the control doxorubicin. The plates were then incubated for an additional 24 hours at 37 degrees C after which 4 ul of Promega Cell-Titer Glo was dispensed using the Thermo Multidrop. The plates were incubated at room temperature for 10 min before reading luminescence on the Perkin Elmer ViewLux with images collected with 2x binning and a 5 sec exposure time.
row,SMILES,outcome
1,Cc1ccc(NS(=O)(=O)c2ccc(N3CCCC3=O)cc2)cc1C,inactive
2,CC(=O)N1CCCc2cc(S(=O)(=O)Nc3ccc(C)c(C)c3)ccc21,inactive
3,O=C1c2ccccc2C(=O)N1c1cnc2ccccc2c1,inactive
4,Cc1cc(NS(=O)(=O)c2ccc3c(c2)CCC(=O)N3)ccc1F,inactive
5,Cc1ccc(NS(=O)(=O)c2ccc(F)cc2)cc1C,inactive
6,CSc1cc2c(s1)c1cnn(Cc3cccc(O)c3)c(=O)c1n2C,inactive
7,O=C1CCc2cc(Cl)c(S(=O)(=O)Nc3ccc(Cl)c(Cl)c3)cc2N1,inactive
8,O=C1c2ccccc2C(=O)N1c1cccc(Cl)c1,inactive
9,O=C1c2ccccc2C(=O)N1c1cccc2cccnc12,inactive
10,Cc1ccn2c(NCc3ccco3)c(-c3ccccc3)nc2c1,inactive
11,Cc1ccc(NS(=O)(=O)c2ccc(Cl)cc2)cc1C,inactive
12,O=C1CCc2cc(S(=O)(=O)Nc3ccccc3-c3ccccc3)ccc2N1,inactive
13,Cc1ccc(Nc2c(-c3ccsc3)nc3cccc(C)n23)cc1,inactive
14,COc1cc(F)c(S(=O)(=O)N2CCCN(S(=O)(=O)c3cccc(N)c3)CC2)c(F)c1,inactive
15,O=C1NS(=O)(=O)c2ccccc21,inactive
16,O=C1CCc2cc(S(=O)(=O)Nc3ccccc3F)ccc2N1,inactive
17,COc1ccc(-c2nc3ccccn3c2Nc2ccccc2C)cc1,inactive
18,O=C1c2ccccc2C(=O)N1Cc1ccccn1,inactive
19,Cc1ccc(C)c(OC2=NS(=O)(=O)c3ccccc32)c1,inactive
20,O=C1CCc2cc(S(=O)(=O)Nc3ccc(F)c(Cl)c3)ccc2N1,inactive

row,SMILES,outcome
1,Cc1ccc(NS(=O)(=O)c2ccc3c(c2)CC(=O)N3)cc1C,inactive
2,O=S1(=O)N=C(Oc2cccc(Cl)c2)c2ccccc21,inactive
3,Cc1ccc(Nc2c(-c3ccc(C)s3)nc3ccccn23)cc1,inactive
4,Cc1ccc(NS(=O)(=O)c2cc3c(cc2Cl)CCC(=O)N3)cc1C,inactive
5,O=C1c2ccccc2C(=O)N1c1nccs1,inactive
6,O=C1c2ccccc2C(=O)N1Cc1cccnc1,inactive
7,CNc1cccc(S(=O)(=O)N2CCN(S(=O)(=O)c3ccc4c(c3)OCCO4)CC2)c1,inactive
8,O=C1c2ccccc2C(=O)N1C1CCCCC1,inactive
9,Cc1ccc(NS(=O)(=O)c2cc3c(cc2N(C)C)CCC(=O)N3)cc1C,inactive
10,Cc1ccc2nc(-c3ccc(C)o3)c(Nc3ccccc3)n2c1,inactive
11,Cc1cc2c(s1)c1cnn(Cc3ccccc3F)c(=O)c1n2C,inactive
12,O=C1CCc2cc(S(=O)(=O)NCc3ccccc3)ccc2N1,inactive
13,O=C1CCc2cc(S(=O)(=O)Nc3cccc(Oc4ccccc4)c3)ccc2N1,inactive
14,O=C1CCc2cc(S(=O)(=O)Nc3cccnc3)ccc2N1,inactive
15,Cc1ccc(NS(=O)(=O)c2cc3c(cc2C)NC(=O)CO3)cc1C,inactive
16,Cc1ccc(NS(=O)(=O)c2cc3c(cc2Cl)NC(=O)C3)cc1C,inactive
17,O=C1CCc2cc(S(=O)(=O)Nc3cccc(-c4ccccc4)c3)ccc2N1,inactive
18,Cc1ccc(NS(=O)(=O)c2ccc3c(c2)CCC(=O)N3)cc1Cl,inactive
19,O=C1c2ccccc2C(=O)N1c1ccncc1,inactive
20,Cn1c2cc(S(C)=O)sc2c2cnn(Cc3cccc(N)c3)c(=O)c21 (stereo not given),inactive
